Experimental data published in PubChem BioAssay (NCATS).
Records with an inconclusive call do not appear. Active and inactive are the calls of the source. Calls follow the shape of the dose curve; as a rule, active = well fitted inhibition curve with a large enough effect; inconclusive = small, poorly fitted or top-dose-only effect; inactive = flat fitted curve, though single readings scatter.

Biological target: Calcium and integrin-binding protein 1 (Homo sapiens) (UniProt Q99828)
Experiment: Primary qHTS for Identification of Calcium Integrin Binding Protein 1 (CIB1) Competitor (AID 1508620);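 also: GST tagged CIB1 binding a fluorescein labelled alphaIIb integrin peptide tracer; top concentration of the series differs between compounds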
Settings: CIB1-GST / FITC-alphaIIb peptide fluorescence polarization; series mostly up to 114 µM; activity change, negative = inhibition: at the top concentration
Outline: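 CIB1-GST (1 uM final) and compound incubated 15 min at room temperature before adding FITC-alphaIIb peptide tracer (100 nM final). Competition for binding read by fluorescence polarization (ex 480, em 540) after another 15 min at room temperature.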
% is scaled to controls: 0 for no effect and ±100 for the full control effect.

Chain of Calcium and integrin-binding protein 1 (Homo sapiens) (Q99828 whole entry, looked up): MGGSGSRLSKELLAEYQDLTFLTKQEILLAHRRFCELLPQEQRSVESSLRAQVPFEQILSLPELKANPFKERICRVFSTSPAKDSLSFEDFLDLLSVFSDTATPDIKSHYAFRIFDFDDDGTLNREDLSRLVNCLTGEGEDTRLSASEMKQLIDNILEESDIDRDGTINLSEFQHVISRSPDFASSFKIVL

SMILES	activity change, negative = inhibition
Cn1nnnc1Sc1ncnc2scc(-c3ccc(C(F)(F)F)cc3)c12	1.66% (inactive)
Cc1cc(C)nc(NC(=S)N2CCN(c3nc4ccccc4s3)CC2)c1	-3.82% (inactive)
CCN(CCc1cn(C)cn1)c1ncnc2ccc(-c3ccc4c(c3)OCO4)cc12	4.75% (inactive)
COc1ccc(-c2nnc3n2N=C(c2ccc(OC)c(OC)c2)CS3)cc1	-2.27% (inactive)
c1c[nH]c(C2CCN(c3ncc(-c4ccc5c(c4)OCCCO5)s3)CC2)n1	-11.3% (inactive)
CC(=O)c1ccc(N2CCN(S(=O)(=O)c3ccc4c(c3)n(C)c(=O)n4C)CC2)cc1	17% (inactive)
Cc1ccc(NS(=O)(=O)c2ccc3c(c2)CCC(C)(C)O3)cc1C	-0.038% (inactive)
O=C(Nc1ccc(-n2cncn2)c(C(F)(F)F)c1)Nc1nnc(-c2ccncc2)s1	9.14% (inactive)
O=S1(=O)N=C(Oc2cccc(-c3ccccc3)c2)c2ccccc21	2.12% (inactive)
N#Cc1ccc(Nc2nn3c(=O)c4ccccc4nc3s2)cc1	9.22% (inactive)
O=C(Nc1ccc(-c2cccnc2)nc1)c1cccs1	4.93% (inactive)
Cc1cccc(-n2cnc3cc(C(=O)NC4CCCCC4)ccc32)c1	-5.83% (inactive)
Cc1ccc(C)c(OC2=NS(=O)(=O)c3ccccc32)c1	-4.55% (inactive)
COc1ccc(CC(=O)Nc2nc(-c3ccc4c(c3)CCN4C(=O)c3ccccc3C)c(C)s2)cc1	2.98% (inactive)
CC(C)c1ccccc1-c1ncc(F)c(NCc2ccc(-c3ccn[nH]3)cc2)n1	-4.7% (inactive)
CC(=O)Nc1sc2c(c1-c1cccc3c1sc1ccccc13)CCNC2	9.6% (inactive)
O=S1(=O)N=C(Oc2cccc3ccccc23)c2ccccc21	-7.72% (inactive)
O=C1CCc2cc(S(=O)(=O)NCc3ccccc3)ccc2N1	1.14% (inactive)
